# In the supplement of paper PMC8728848:
# Only a selection was taken, and the strongest signals are over-represented in it overall.
# B1: Banana lectin (Musa acuminata) (protein)
# chain: MNGAIKVGAWGGNGGSAFDMGPAYRIISVKIFSGDVVDGVDVTFTYYGKTETRHYGGSGGTPHEIVLQEGEYLVGMAGEVANYHGAVVLGKLGFSTNKKAYGPFGNTGGTPFSLPIAAGKISGFFGRGGKFLDAIGVYLEPLEHHHHHH
# How the values were obtained:
# Test in all cases: glycan array binding signal (z-score within array); higher = stronger binding
# Settings in all cases: glycan notation: IUPAC condensed, linker removed
# [1] = target: GlcNAc(b1-3)Gal(b1-4)GlcNAc(b1-3)Gal(b1-4)GlcNAc(b1-3)Gal(b1-4)GlcNAc(b1-2)Man(a1-3)[GlcNAc(b1-3)Gal(b1-4)GlcNAc(b1-3)Gal(b1-4)GlcNAc(b1-3)Gal(b1-4)GlcNAc(b1-2)Man(a1-6)]Man(b1-4)GlcNAc(b1-4)[Fuc(a1-6)]GlcNAc
# How it was run: (§1)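 Arrays were curated from the Consortium for Functional Glycomics database, 3228 in total, and kept only where the protein sequence was available. Binding is expressed as a within-array Z-score. This score was averaged across arrays of the same protein sequence at different concentrations or buffers and across linkers, and negative values can be read as non-binding.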
# [2] = target: GlcNAc(b1-3)Gal(b1-4)GlcNAc(b1-3)Gal(b1-4)GlcNAc(b1-3)Gal(b1-4)GlcNAc(b1-3)Gal(b1-4)GlcNAc(b1-2)Man(a1-3)[GlcNAc(b1-3)Gal(b1-4)GlcNAc(b1-3)Gal(b1-4)GlcNAc(b1-3)Gal(b1-4)GlcNAc(b1-3)Gal(b1-4)GlcNAc(b1-2)Man(a1-6)]Man(b1-4)GlcNAc(b1-4)GlcNAc
# How it was run: as §1
# [3] = target: GlcNAc(b1-3)Gal(b1-4)GlcNAc(b1-3)Gal(b1-4)GlcNAc(b1-3)GalNAc
# How it was run: as §1
# [4] = target: Man(a1-2)Man(a1-2)Man(a1-6)[Man(a1-3)]Man
# How it was run: as §1
# Man(a1-2)Man(a1-3)Man = target: Man(a1-2)Man(a1-3)Man
# How it was run: as §1
# [5] = target: Man(a1-2)Man(a1-3)[Man(a1-2)Man(a1-6)]Man
# How it was run: as §1
# [6] = target: Man(a1-2)Man(a1-3)[Man(a1-2)Man(a1-6)]Man(a1-6)[Man(a1-2)Man(a1-2)Man(a1-3)]Man
# How it was run: as §1
# [7] = target: Man(a1-2)Man(a1-3)[Man(a1-2)Man(a1-6)]Man(a1-6)[Man(a1-2)Man(a1-2)Man(a1-3)]Man(b1-4)GlcNAc(b1-4)GlcNAc
# How it was run: as §1
# [8] = target: Man(a1-2)Man(a1-3)[Man(a1-6)]Man(a1-6)[Man(a1-2)Man(a1-3)]Man(b1-4)GlcNAc(b1-4)GlcNAc
# How it was run: as §1
# [9] = target: Man(a1-2)Man(a1-6)[Man(a1-3)]Man(a1-6)[Man(a1-2)Man(a1-2)Man(a1-3)]Man
# How it was run: as §1
# [10] = target: Man(a1-2)Man(a1-6)[Man(a1-3)]Man(a1-6)[Man(a1-2)Man(a1-2)Man(a1-3)]Man(b1-4)GlcNAc(b1-4)GlcNAc
# How it was run: as §1
# [11] = target: Man(a1-3)[Man(a1-6)]Man(a1-6)[Man(a1-2)Man(a1-3)]Man(b1-4)GlcNAc(b1-4)GlcNAc
# How it was run: as §1
# [12] = target: Man(a1-3)[Man(a1-6)]Man(b1-4)GlcNAc(b1-4)GlcNAc
# How it was run: as §1
# [13] = target: Man(a1-3)[Man(a1-6)]Man(b1-4)GlcNAc(b1-4)[Fuc(a1-6)]GlcNAc
# How it was run: as §1
# [14] = target: Neu5Ac(a2-3)Gal(b1-3)GalNAc6S
# How it was run: as §1
# [15] = target: Neu5Ac(a2-3)Gal(b1-3)GlcNAc(b1-6)GalNAc
# How it was run: as §1
# [16] = target: Neu5Ac(a2-3)Gal(b1-3)[GlcNAc(b1-6)]GalNAc
# How it was run: as §1
# [17] = target: Neu5Ac(a2-3)Gal(b1-3)]Neu5Ac(a2-3)Gal(b1-4)]GlcNAc
# How it was run: as §1
# [18] = target: Neu5Ac(a2-3)Gal(b1-4)GlcNAc(b1-2)[Neu5Ac(a2-3)Gal(b1-4)GlcNAc(b1-4)]Man(a1-3)[GlcNAc(b1-4)][Neu5Ac(a2-3)Gal(b1-4)GlcNAc(b1-4)Man(a1-6)]Man(b1-4)GlcNAc(b1-4)GlcNAc
# How it was run: as §1
# [19] = target: Neu5Ac(a2-3)Gal(b1-4)GlcNAc(b1-3)Gal(b1-4)GlcNAc(b1-2)Man(a1-3)[Neu5Ac(a2-3)Gal(b1-4)GlcNAc(b1-3)Gal(b1-4)GlcNAc(b1-2)Man(a1-6)]Man(b1-4)GlcNAc(b1-4)GlcNAc
# How it was run: as §1
# [20] = target: Neu5Ac(a2-3)[GalNAc(b1-4)]Gal(b1-4)Glc
# How it was run: as §1
# [21] = target: Neu5Ac(a2-3)[GalNAc(b1-4)]Gal(b1-4)GlcNAc
# How it was run: as §1
# [22] = target: Neu5Ac(a2-6)Gal(b1-4)GlcNAc(b1-2)Man(a1-6)[Man(a1-3)]Man(b1-4)GlcNAc(b1-4)GlcNAc
# How it was run: as §1
# [23] = target: Neu5Ac(a2-6)Gal(b1-4)GlcNAc(b1-3)Gal(b1-4)GlcNAc
# How it was run: as §1
# [24] = target: Neu5Ac(a2-6)Gal(b1-4)GlcNAc(b1-3)Gal(b1-4)GlcNAc(b1-3)GalNAc
# How it was run: as §1
# [25] = target: Neu5Ac(a2-6)Gal(b1-4)GlcNAc(b1-3)Gal(b1-4)GlcNAc(b1-3)[Neu5Ac(a2-6)Gal(b1-4)GlcNAc(b1-3)Gal(b1-4)GlcNAc(b1-6)]GalNAc
# How it was run: as §1
# Neu5Ac(a2-6)GalNAc = target: Neu5Ac(a2-6)GalNAc
# How it was run: as §1
# [26] = target: Neu5Ac(a2-6)GalNAc(b1-4)GlcNAc
# How it was run: as §1
# [27] = target: Neu5Ac(a2-8)Neu5Ac(a2-3)Gal(b1-3)GalNAc(b1-4)[Neu5Ac(a2-3)]Gal(b1-4)Glc
# How it was run: as §1
# [28] = target: Neu5Ac(a2-8)Neu5Ac(a2-8)Neu5Ac(a2-3)Gal(b1-4)Glc
# How it was run: as §1
# Neu5Gc(a2-3)Gal(b1-4)Glc = target: Neu5Gc(a2-3)Gal(b1-4)Glc
# How it was run: as §1
binder,measurement,setting,value
B1,glycan array binding signal (z-score),[1],-0.122
same,glycan array binding signal (z-score),[2],-0.165
same,glycan array binding signal (z-score),[3],-0.184
same,glycan array binding signal (z-score),[4],6.19
same,glycan array binding signal (z-score),Man(a1-2)Man(a1-3)Man,2.25
same,glycan array binding signal (z-score),[5],4.51
same,glycan array binding signal (z-score),[6],5.96
same,glycan array binding signal (z-score),[7],2.62
same,glycan array binding signal (z-score),[8],8.11
same,glycan array binding signal (z-score),[9],3.34
same,glycan array binding signal (z-score),[10],6.29
same,glycan array binding signal (z-score),[11],13.1
same,glycan array binding signal (z-score),[12],4.01
same,glycan array binding signal (z-score),[13],2.88
same,glycan array binding signal (z-score),[14],-0.237
same,glycan array binding signal (z-score),[15],-0.288
same,glycan array binding signal (z-score),[16],-0.214
same,glycan array binding signal (z-score),[17],-0.223
same,glycan array binding signal (z-score),[18],-0.225
same,glycan array binding signal (z-score),[19],-0.167
same,glycan array binding signal (z-score),[20],-0.132
same,glycan array binding signal (z-score),[21],-0.169
same,glycan array binding signal (z-score),[22],3.56
same,glycan array binding signal (z-score),[23],-0.226
same,glycan array binding signal (z-score),[24],-0.223
same,glycan array binding signal (z-score),[25],-0.161
same,glycan array binding signal (z-score),Neu5Ac(a2-6)GalNAc,-0.204
same,glycan array binding signal (z-score),[26],-0.221
same,glycan array binding signal (z-score),[27],-0.192
same,glycan array binding signal (z-score),[28],-0.139
same,glycan array binding signal (z-score),Neu5Gc(a2-3)Gal(b1-4)Glc,-0.209
